Consider 29 compounds from PubChem BioAssay (EPA / NIEHS).

The target in experiment [1] is Paired box protein Pax-6 (Homo sapiens) (UniProt P26367). The experiment in a line: ATG_Pax6_CIS: Attagene CIS-FACTORIAL HepG2 Assay for human Paired Box 6 (PAX6) (AID 2282956). As to conditions: HepG2 CIS-FACTORIAL PAX6 reporter transcription, RNA readout; actives raise or lower the signal. In short, it runs like this:
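Readout: reporter transcript fluorescence after RT-PCR and capillary electrophoresis. Cells: HepG2, transiently transfected with cis-regulated MRTUs. Exposure 24 h. Gain or loss of signal fitted bidirectionally relative to DMSO.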

Experiment [2] can be described thus: ATG_PXRE_CIS: Attagene CIS-FACTORIAL HepG2 Assay for human Pregnane X Receptor Element (PXRE) (AID 2282957). The following applies: HepG2 Attagene CIS-FACTORIAL PXRE reporter, mRNA; actives raise or lower the signal. In short, it runs like this: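 Using HepG2 transfected with multiple reporter transcription units, endogenous factor-driven transcription was scored as reporter mRNA after 24 h exposure.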

Experiment [3] in a line: ATG_PPRE_CIS: Attagene CIS-FACTORIAL HepG2 Assay for human Peroxisome Proliferator-activated Response Element (PPRE) (AID 2282958). As to conditions: HepG2 PPRE cis-element reporter, Attagene transcription factor profiling; actives raise or lower the signal. In short, it runs like this:
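HepG2 cells are transiently transfected with multiplexed cis-promoter reporter units to report endogenous PPAR activity. After 24 h dosing, reporter mRNA is read by RT-PCR and capillary electrophoresis. Fitting is bidirectional against DMSO.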

The nature of experiment [4]: ATG_RORE_CIS: Attagene CIS-FACTORIAL HepG2 Assay for human RAR-related Orphan Receptor Element (RORE) (AID 2282959). The following applies: HepG2 Attagene cis-factorial RORE reporter, mRNA; actives raise or lower the signal. The gist of the method: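 HepG2 cells carrying transiently transfected cis-regulated reporter units; RORE-driven reporter mRNA quantified 24 h post-dosing by RT-PCR, 6-FAM primer extension, HpaI digestion and capillary electrophoresis. Bidirectional fit versus DMSO.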

Experiment [5] can be described thus: ATG_Sox_CIS: Attagene CIS-FACTORIAL HepG2 Assay for human SRY-box transcription factor (SOX) (AID 2282960). The following applies: HepG2 Attagene cis-factorial SOX reporter, mRNA; actives raise or lower the signal. The gist of the method:
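HepG2 cells transiently transfected with multiple cis-regulated reporter units, then dosed for 24 h. Reporter mRNA quantified by RT-PCR, fluorescent labelling, HpaI digestion and capillary electrophoresis; bidirectional fit versus DMSO.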

Experiment [6] deals with Transcription factor Sp1 (Homo sapiens) (UniProt P08047). The experiment in a line: ATG_Sp1_CIS: Attagene CIS-FACTORIAL HepG2 Assay for human Specificity Protein 1 (Sp1) (AID 2282961). As to conditions: HepG2 Sp1 cis-reporter transcription, actives raise or lower the signal. In short, it runs like this: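 HepG2 cells transiently transfected with multiplexed cis-regulated reporter constructs, chemical exposure 24 h. Reporter mRNA quantified by RT-PCR with capillary electrophoresis; bidirectional fit relative to DMSO.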
Transcription factor Sp1 (Homo sapiens), sequence (P08047 whole entry, looked up): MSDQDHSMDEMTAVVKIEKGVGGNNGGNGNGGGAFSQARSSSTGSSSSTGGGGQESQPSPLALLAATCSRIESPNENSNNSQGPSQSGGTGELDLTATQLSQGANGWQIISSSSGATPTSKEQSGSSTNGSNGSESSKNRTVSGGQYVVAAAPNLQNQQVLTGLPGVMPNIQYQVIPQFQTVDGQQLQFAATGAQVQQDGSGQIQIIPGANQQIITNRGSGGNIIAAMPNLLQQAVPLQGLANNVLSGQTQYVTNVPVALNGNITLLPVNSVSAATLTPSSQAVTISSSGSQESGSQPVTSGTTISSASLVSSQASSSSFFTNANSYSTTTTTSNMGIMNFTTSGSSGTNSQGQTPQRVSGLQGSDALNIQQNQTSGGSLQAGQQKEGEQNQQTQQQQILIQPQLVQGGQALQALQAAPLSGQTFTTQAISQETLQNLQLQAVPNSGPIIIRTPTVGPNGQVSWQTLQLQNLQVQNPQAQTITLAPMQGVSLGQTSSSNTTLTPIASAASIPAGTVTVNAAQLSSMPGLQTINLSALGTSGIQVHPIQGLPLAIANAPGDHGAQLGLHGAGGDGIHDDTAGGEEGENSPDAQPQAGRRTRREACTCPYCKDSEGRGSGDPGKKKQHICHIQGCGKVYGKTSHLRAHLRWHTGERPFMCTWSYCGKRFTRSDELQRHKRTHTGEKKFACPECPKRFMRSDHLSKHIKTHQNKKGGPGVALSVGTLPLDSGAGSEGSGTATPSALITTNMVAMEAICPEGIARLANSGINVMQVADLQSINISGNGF

Experiment [7] in a line: ATG_SREBP_CIS: Attagene CIS-FACTORIAL HepG2 Assay for human Sterol Regulatory Element Binding (SREBP) (AID 2282962). As to conditions: HepG2 Attagene cis-factorial SREBP reporter, mRNA; actives raise or lower the signal. In short, it runs like this: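 Readout: fluorescent reporter-transcript peaks resolved by capillary electrophoresis after RT-PCR. Cells were human HepG2 carrying transfected cis-promoter reporter constructs, dosed for 24 h. Gain or loss of signal was fitted against DMSO controls.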

For experiment [8], the target named is Signal transducer and activator of transcription 3 (Homo sapiens) (UniProt P40763). The experiment in a line: ATG_STAT3_CIS: Attagene CIS-FACTORIAL HepG2 Assay for human Signal Transducer and Activator of Transcription 3 (STAT3) (AID 2282963). As to conditions: HepG2, Attagene cis-factorial STAT3 reporter transcription; actives raise or lower the signal. In short, it runs like this:
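HepG2, MRTU-transfected, 24 h dosing. RNA → RT → PCR → FAM label → HpaI → CE. Bidirectional fit vs DMSO.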

Experiment [9] is described as follows: ATG_TA_CIS: Attagene CIS-FACTORIAL HepG2 Assay for human TA Basal Promoter (AID 2282964). As to conditions: HepG2 Attagene CIS-factorial TA basal promoter reporter; actives raise or lower the signal. In short, it runs like this:
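Background internal-marker endpoint from a 52-component HepG2 cis-reporter panel. Cells treated 24 h; reporter transcripts quantified via RT-PCR and CE fluorescence against DMSO baseline.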

Active and inactive are the calls of the source. Rule for the calls: active = hit-call score of the fitted dose curve at least 0.9, where 1 is the maximum; inactive = score below 0.9.

Signal transducer and activator of transcription 3 (Homo sapiens), sequence (P40763 whole entry, looked up): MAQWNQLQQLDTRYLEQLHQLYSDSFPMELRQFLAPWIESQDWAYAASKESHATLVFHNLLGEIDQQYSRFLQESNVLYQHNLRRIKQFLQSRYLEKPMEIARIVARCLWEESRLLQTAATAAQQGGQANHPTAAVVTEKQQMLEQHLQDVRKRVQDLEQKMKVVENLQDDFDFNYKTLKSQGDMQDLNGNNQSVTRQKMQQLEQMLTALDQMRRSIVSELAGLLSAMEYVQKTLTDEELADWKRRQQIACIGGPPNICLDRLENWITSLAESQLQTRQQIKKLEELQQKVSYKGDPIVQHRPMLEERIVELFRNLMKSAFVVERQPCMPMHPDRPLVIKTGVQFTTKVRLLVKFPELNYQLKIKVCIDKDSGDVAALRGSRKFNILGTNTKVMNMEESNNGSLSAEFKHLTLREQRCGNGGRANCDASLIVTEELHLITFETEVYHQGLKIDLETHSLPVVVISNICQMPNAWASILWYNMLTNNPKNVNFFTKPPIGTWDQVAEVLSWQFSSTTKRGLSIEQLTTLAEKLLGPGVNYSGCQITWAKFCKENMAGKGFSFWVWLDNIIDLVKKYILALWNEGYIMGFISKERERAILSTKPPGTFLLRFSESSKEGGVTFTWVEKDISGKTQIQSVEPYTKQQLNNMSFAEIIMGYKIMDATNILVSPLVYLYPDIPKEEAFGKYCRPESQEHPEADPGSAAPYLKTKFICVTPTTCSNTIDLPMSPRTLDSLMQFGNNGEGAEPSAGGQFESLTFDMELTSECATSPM
Paired box protein Pax-6 (Homo sapiens), sequence (P26367 whole entry, looked up): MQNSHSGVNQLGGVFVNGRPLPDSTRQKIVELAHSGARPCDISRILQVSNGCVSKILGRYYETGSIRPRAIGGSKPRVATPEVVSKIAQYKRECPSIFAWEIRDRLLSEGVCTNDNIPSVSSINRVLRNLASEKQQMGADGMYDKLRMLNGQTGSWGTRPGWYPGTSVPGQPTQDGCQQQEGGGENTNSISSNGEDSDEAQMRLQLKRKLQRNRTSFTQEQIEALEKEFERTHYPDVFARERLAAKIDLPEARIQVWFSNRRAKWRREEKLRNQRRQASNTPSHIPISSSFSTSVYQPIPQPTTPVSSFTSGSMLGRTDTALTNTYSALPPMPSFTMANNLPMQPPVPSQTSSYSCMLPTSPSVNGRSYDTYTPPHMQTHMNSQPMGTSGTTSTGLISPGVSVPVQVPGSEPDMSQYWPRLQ

As to `CCCCCCC(C)O` (centres undefined), the compound was called inactive in experiment [1], in [2], in [3], in experiment [4], in experiment [5] and in experiment [6]. Moreover, the result in experiment [7], in experiment [8] and in [9] was inactive.

With `O=S(=O)(O)CCCN1CCOCC1`, the outcome in experiment [1], in experiment [2], in experiment [3], in experiment [5], in [6] and in experiment [7] was inactive. Also, the result in experiment [8] and in experiment [9] was inactive.

On to `CC/C=C\CCOC(=O)C(C)C`, for which the compound was classed as inactive in experiment [1], in [2], in experiment [3], in experiment [5], in [6] and in experiment [7]. Moreover, the compound was called inactive in [8] and in [9].

With `CCCCCC1CCC(=O)O1` (centres undefined), the compound was called inactive in experiment [1], in experiment [2], in experiment [3], in experiment [4], in experiment [5] and in experiment [6]. The compound was called inactive in experiment [7], in experiment [8] and in experiment [9].

For `CC1=CC[C@@H](C(C)(C)O)CC1`, the compound was classed as inactive in experiment [1], in experiment [2], in [3], in [5], in experiment [6] and in experiment [7]. The outcome in experiment [8] and in experiment [9] was inactive.

On to `CCCCOC(=O)C(C)OC(=O)CCC` (centres undefined), for which the call in experiment [1], in experiment [2], in experiment [3], in experiment [4], in [5] and in [6] was inactive. In addition, the compound was classed as inactive in [7], in experiment [8] and in experiment [9].

Turning to `CCCCCC1C(=O)CCC1CC(=O)OC` (centres undefined), the outcome in experiment [1], in experiment [2], in [3], in experiment [5], in experiment [6] and in experiment [7] was inactive. The result in experiment [8] and in [9] was inactive.

Regarding `Nc1ccn([C@H]2CC[C@@H](CO)O2)c(=O)n1`, the outcome in experiment [1], in experiment [2], in experiment [3], in experiment [4], in [5] and in experiment [6] was inactive. The compound was classed as inactive in [7], in experiment [8] and in experiment [9].

As a reminder, the AC50 is the concentration at which the activity in the assay is half-maximal. With `C/C=C(\C)C(=O)OC/C=C(\C)CCC=C(C)C`, the result in [1], in [2], in experiment [4], in experiment [5], in experiment [6] and in experiment [8] was inactive. In addition, in [9], the compound was classed as inactive. The AC50 was 39.6 µM (active) in experiment [3] and 61.3 µM (active) in [7].

`CC(C)C(=O)c1ccccc1`: the compound was called inactive in [1], in [2], in [3], in [4], in [5] and in experiment [6]. Further, the call in experiment [7], in [8] and in experiment [9] was inactive.

As for `OCCCO`, the call in experiment [1], in experiment [2], in experiment [3], in experiment [4], in experiment [5] and in experiment [6] was inactive. Also, the result in experiment [7], in experiment [8] and in experiment [9] was inactive.

Regarding `FC(F)(F)c1ccc(Cl)c(Cl)c1`, the compound was classed as inactive in experiment [1], in experiment [3], in experiment [4], in experiment [5], in experiment [6] and in experiment [7]. Besides, the call in experiment [8] and in experiment [9] was inactive. Further, the AC50 in experiment [2] was 27.9 µM (active).

Consider `CC(C)(O)C(=O)c1ccc(OCCO)cc1`, for which the call in experiment [1], in experiment [2], in experiment [3], in [4], in experiment [5] and in [6] was inactive. For the same compound, the outcome in [7], in experiment [8] and in [9] was inactive.

With `CC1=CCC(C(C)(C)O)CC1` (centres undefined), the compound was called inactive in experiment [1], in experiment [2], in experiment [3], in experiment [5], in [6] and in experiment [7]. Further, the compound was classed as inactive in experiment [8] and in [9].

For `CCCCCCCOC(C)=O`, the compound was classed as inactive in experiment [1], in [3], in experiment [4], in experiment [5], in [6] and in experiment [7]. The call in experiment [8] and in experiment [9] was inactive. For the same compound, the AC50 in experiment [2] was 31 µM (active).

`CC1=CC(O)CC(C)(C)C1` (centres undefined): the compound was called inactive in experiment [1], in experiment [3], in experiment [5], in experiment [6], in experiment [7] and in experiment [8]. Also, the compound was called inactive in experiment [9]. For the same compound, in experiment [2], the half-maximal activity concentration (AC50) was 10.8 µM (active).

Consider `O=C(O)CS`, for which the compound was called inactive in experiment [1], in experiment [2], in experiment [3], in [4], in experiment [5] and in [6]. Besides, the result in experiment [7], in experiment [8] and in experiment [9] was inactive.

`CC(C)(C)c1cccc(O)c1`: the compound was classed as inactive in experiment [1], in [3], in experiment [5], in experiment [6], in experiment [7] and in [8]. In addition, in experiment [9], the outcome was inactive. Also, the AC50 in [2] is 11.5 µM (active).

On to `O=C1CCC(=O)N1`, for which the call in [1], in experiment [2], in experiment [3], in experiment [4], in experiment [5] and in experiment [6] was inactive. The compound was classed as inactive in experiment [7], in experiment [8] and in experiment [9].

With `CC1(C)CC(N)CC(C)(CN)C1` (centres undefined), the compound was classed as inactive in experiment [1], in experiment [2], in [3], in experiment [4], in experiment [5] and in experiment [6]. Further, the result in experiment [7], in experiment [8] and in experiment [9] was inactive.

On to `N#CCCCC(C#N)CCC#N` (centres undefined), for which the result in experiment [1], in experiment [2], in experiment [3], in experiment [4], in experiment [5] and in [6] was inactive. Also, the call in [7], in [8] and in experiment [9] was inactive.

As to `CCOCC(C)O` (centres undefined), the call in experiment [1], in [3], in experiment [4], in [5], in experiment [6] and in [7] was inactive. The outcome in experiment [8] and in experiment [9] was inactive. Besides, the AC50 in experiment [2] is 45.3 µM (active).

On to `ClCCOCCOCCCl`, for which the call in experiment [1], in [2], in experiment [3], in [4], in experiment [5] and in [6] was inactive. Moreover, the outcome in experiment [7], in experiment [8] and in experiment [9] was inactive.

On to `CCn1cc(C(=O)O)c(=O)c2ccc(C)nc21`, for which the call in experiment [1], in experiment [2], in experiment [3], in [4], in [5] and in experiment [6] was inactive. Besides, the outcome in [7], in experiment [8] and in [9] was inactive.

Regarding `CCCCCCCCOC(C)=O`, the compound was classed as inactive in [1], in experiment [3], in [4], in experiment [5], in experiment [6] and in experiment [7]. Also, the compound was classed as inactive in experiment [8] and in [9]. In experiment [2], the AC50 is 73.1 µM (active).

Turning to `O=S1(=O)CC=CC1`, the compound was classed as inactive in experiment [1], in experiment [2], in experiment [3], in experiment [4], in experiment [5] and in experiment [6]. Also, the compound was called inactive in experiment [7], in [8] and in experiment [9].

For `O=C1OC2(c3ccc(O)cc3Oc3cc(O)ccc32)c2ccccc21`, the compound was called inactive in [1], in experiment [3], in experiment [4], in experiment [5], in [6] and in experiment [7]. In addition, the compound was classed as inactive in [8] and in [9]. Further, the AC50 in [2] was 0.741 µM (active).

As to `CC(C)(O)CCc1ccccc1`, the result in [1], in [2], in experiment [3], in experiment [4], in experiment [5] and in experiment [6] was inactive. The result in [7], in experiment [8] and in [9] was inactive.

In the case of `CC1=CC[C@@H]2C[C@H]1C2(C)C`, the compound was called inactive in experiment [1], in experiment [2], in experiment [3], in experiment [4], in [5] and in experiment [6]. The result in experiment [7], in [8] and in [9] was inactive.
